Results as given in PubChem BioAssay (NCATS).
Records with an inconclusive call do not appear. The source made the active and inactive calls. Unless noted, calls follow the shape of the full dose curve.

Legend:
[1] = target: Androgen receptor (Homo sapiens) (UniProt P10275); experiment: qHTS assay for small molecule agonists of androgen receptor signaling (AID 588515; active = well fitted curve in the direction sought with a large enough effect in the signal ratio, with a control signal flat; the % refers to the signal ratio; also: % is scaled to controls: 0 for no effect and ±100 for the full control effect); settings: AR-UAS-bla HEK293, beta-lactamase ratio, agonist 16 h; stronger effect = higher value
Summary of the method: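 Stimulation of an AR-responsive β-lactamase reporter in GripTite HEK293 cells was measured after 16 h compound exposure at 37 °C, via CCF4 fluorescence after 2 h RT. EC50 from Hill fits, normalized to R1881 at 30 nM.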

[2] = target: Androgen receptor (Homo sapiens) (UniProt P10275); experiment: qHTS assay for small molecule antagonists of androgen receptor signaling (AID 588516; active = well fitted curve in the direction sought with a large enough effect in the signal ratio, with a control signal flat, not every such curve was filed as active; the % refers to the signal ratio; also: % is scaled to controls: 0 for no effect and ±100 for the full control effect); settings: AR-UAS-bla HEK293, beta-lactamase ratio, antagonist mode, 16 h; series mostly up to 76.8 µM
Summary of the method: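 HEK293 AR-UAS-bla cells, 10% dialyzed FBS medium; cpd titration + R1881 10 nM final, 16 h 37 C; CCF4 2 h RT; FRET ratio; IC50/efficacy via Hill fit.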

[3] = qHTS assay for small molecule antagonists of peroxisome proliferator-activated receptor delta signaling (AID 588535); settings: HEK293T PPARd-UAS-bla, beta-lactamase FRET ratio, 18 h; 460 nm channel;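 also: cells co-treated with a PPAR-delta agonist as stimulator during compound exposure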
Summary of the method: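 Fluorescence from CCF4-loaded GeneBLAzer PPAR-delta-UAS-bla HEK293T cells (2 hrs RT loading) quantified reporter inhibition after an 18 hr, 37 C compound exposure across a titration.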

[4] = target: Thyroid hormone receptor beta (Homo sapiens) (UniProt P10828); experiment: qHTS assay for small molecule antagonists of thyroid hormone receptor beta signaling (AID 588547; active = well fitted inhibition curve with a large enough effect in the signal ratio, with a control signal flat, not every such curve was filed as active; the % refers to the signal ratio;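 also: cells stimulated with 0.4 nM T3 agonist during compound exposure; % is scaled to controls: 0 for no effect and ±100 for the full control effect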); settings: TR-UAS-bla HEK293, beta-lactamase ratio, antagonist mode, 18 h
Summary of the method: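 TR-UAS-bla GripTite HEK293 cells in 2% charcoal/dextran FBS medium; compounds 0.59 nM to 92 uM with T3 at 0.4nM final, 18 h at 37 C. Beta-lactamase read by CCF4 fluorescence (460/530 nm); Hill fits gave IC50 and efficacy.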

[5] = target: Bile acid receptor (Homo sapiens) (UniProt Q96RI1); experiment: qHTS assay for small molecule antagonists of farnesoid X receptor signaling (AID 588526); settings: HEK293T FXR-UAS-bla, beta-lactamase ratio, antagonist mode; series mostly up to 76.7 µM; also: % is scaled to controls: 0 for no effect and ±100 for the full control effect
Summary of the method: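 Antagonist mode: titrated compounds tested against chenodeoxycholic acid stimulation (normalized to 50 uM CDCA and DMSO) in GeneBLAzer HEK293T cells for 16 h. Beta-lactamase read by CCF4 fluorescence; IC50 from Hill fits.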

[6] = target: Bile acid receptor (Homo sapiens) (UniProt Q96RI1); experiment: qHTS assay for small molecule agonists of farnesoid X receptor signaling (AID 588527); settings: HEK293T FXR-UAS-bla, beta-lactamase ratio, 16 h; activation: stronger effect = higher value;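 also: 0% = vehicle basal and 100% = reference agonist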
Summary of the method: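 Agonist-mode beta-lactamase reporter in GeneBLAzer FXR-UAS-bla HEK293T cells, titration up to 92 uM, 16 h exposure at 37 C, CCF4 fluorescence. Response scaled to DMSO (0%) and 100 uM chenodeoxycholic acid (100%), then Hill-fitted for EC50 and efficacy.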

[7] = target: Glucocorticoid receptor (Homo sapiens) (UniProt P04150); experiment: qHTS assay for small molecule antagonists of glucocorticoid receptor signaling (AID 588533; active = well fitted inhibition curve with a large enough effect in the signal ratio, with a control signal flat, not every such curve was filed as active; the % refers to the signal ratio); settings: HeLa MMTV-bla, GRE beta-lactamase ratio, antagonist mode, 18 h; series mostly up to 76.8 µM
Summary of the method: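 Antagonist-mode qHTS: compound titrations added to GRE-bla HeLa cells, then dexamethasone 2 nM final; 18 h, 37 C. CCF4 FRET fluorescence normalized to dexamethasone and DMSO; IC50 from Hill fit.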

[8] = qHTS assay for small molecule agonists of retinoid X receptor alpha signaling (AID 588544); settings: HEK293T RXRa-UAS-bla, beta-lactamase reporter, 18 h; 530 nm emission
[9] = qHTS assay for small molecule agonists of the antioxidant response element (ARE) signaling pathway (AID 651741; active = well fitted activation curve with a large enough effect in the signal ratio; the % refers to the signal ratio; also: potency is read from the fitted curve at half-maximal effect); settings: HepG2 ARE-bla reporter, beta-lactamase FRET ratio, 16 h; series mostly up to 96 µM
Summary of the method: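 Stably integrated ARE-beta-lactamase reporter HepG2 cells; 16 h compound incubation, 37 C; LiveBLAzer FRET substrate 2 h at room temperature; fluorescence intensity.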

[10] = target: Peroxisome proliferator-activated receptor gamma (Homo sapiens) (UniProt P37231); experiment: qHTS assay for small molecule antagonists of peroxisome proliferator-activated receptor gamma signaling (AID 588537; active = well fitted inhibition curve with a large enough effect in the signal ratio, with a control signal flat, not every such curve was filed as active; the % refers to the signal ratio;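 also: reporter cells co-stimulated with 50 nM rosiglitazone agonist during compound treatment; % of control where 0% means no effect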); settings: HEK293 PPARg-UAS-bla, beta-lactamase ratio, antagonist mode; series mostly up to 76.8 µM
Summary of the method: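 Fluorescence at 460 and 530 nm (405 nm excitation) reported beta-lactamase cleavage of CCF4 after 2 h room-temperature loading. HEK293 reporter cells in 1% charcoal/dextran-treated FBS had received compound and rosiglitazone for 16 h.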

Chain of Bile acid receptor (Homo sapiens) (Q96RI1 whole entry, looked up): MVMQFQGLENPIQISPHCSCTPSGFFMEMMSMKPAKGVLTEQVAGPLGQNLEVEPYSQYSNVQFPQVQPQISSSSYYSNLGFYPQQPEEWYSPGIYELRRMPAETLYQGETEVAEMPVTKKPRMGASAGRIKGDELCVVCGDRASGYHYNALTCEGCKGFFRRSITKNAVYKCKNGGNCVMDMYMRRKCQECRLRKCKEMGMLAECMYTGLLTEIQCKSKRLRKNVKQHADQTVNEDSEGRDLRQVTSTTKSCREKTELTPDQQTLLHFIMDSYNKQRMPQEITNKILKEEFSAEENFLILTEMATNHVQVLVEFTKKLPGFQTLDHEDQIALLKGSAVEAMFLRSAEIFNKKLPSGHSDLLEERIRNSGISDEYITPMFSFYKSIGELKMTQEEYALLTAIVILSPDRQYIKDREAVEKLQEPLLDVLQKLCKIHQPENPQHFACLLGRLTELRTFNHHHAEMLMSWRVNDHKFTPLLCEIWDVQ
Chain of Glucocorticoid receptor (Homo sapiens) (P04150 whole entry, looked up): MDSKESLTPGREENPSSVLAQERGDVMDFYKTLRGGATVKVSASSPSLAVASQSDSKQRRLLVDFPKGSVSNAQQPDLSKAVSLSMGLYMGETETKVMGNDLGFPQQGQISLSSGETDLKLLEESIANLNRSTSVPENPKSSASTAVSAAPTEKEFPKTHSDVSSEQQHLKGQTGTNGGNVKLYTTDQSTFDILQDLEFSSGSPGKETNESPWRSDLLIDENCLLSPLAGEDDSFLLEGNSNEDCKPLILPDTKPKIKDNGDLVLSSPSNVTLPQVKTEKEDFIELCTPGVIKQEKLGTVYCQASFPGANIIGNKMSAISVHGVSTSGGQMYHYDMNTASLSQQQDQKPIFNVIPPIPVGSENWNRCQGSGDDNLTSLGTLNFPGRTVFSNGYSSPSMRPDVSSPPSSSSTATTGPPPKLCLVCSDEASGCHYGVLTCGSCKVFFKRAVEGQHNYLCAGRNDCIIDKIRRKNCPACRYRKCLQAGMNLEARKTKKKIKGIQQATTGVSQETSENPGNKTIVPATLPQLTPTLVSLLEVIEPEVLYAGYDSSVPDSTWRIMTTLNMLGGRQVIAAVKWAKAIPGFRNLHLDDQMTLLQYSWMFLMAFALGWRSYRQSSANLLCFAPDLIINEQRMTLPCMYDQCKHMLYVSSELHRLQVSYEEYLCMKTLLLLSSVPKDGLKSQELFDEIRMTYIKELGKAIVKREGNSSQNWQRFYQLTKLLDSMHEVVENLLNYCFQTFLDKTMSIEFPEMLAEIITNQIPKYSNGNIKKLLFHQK
Chain of Thyroid hormone receptor beta (Homo sapiens) (P10828 whole entry, looked up): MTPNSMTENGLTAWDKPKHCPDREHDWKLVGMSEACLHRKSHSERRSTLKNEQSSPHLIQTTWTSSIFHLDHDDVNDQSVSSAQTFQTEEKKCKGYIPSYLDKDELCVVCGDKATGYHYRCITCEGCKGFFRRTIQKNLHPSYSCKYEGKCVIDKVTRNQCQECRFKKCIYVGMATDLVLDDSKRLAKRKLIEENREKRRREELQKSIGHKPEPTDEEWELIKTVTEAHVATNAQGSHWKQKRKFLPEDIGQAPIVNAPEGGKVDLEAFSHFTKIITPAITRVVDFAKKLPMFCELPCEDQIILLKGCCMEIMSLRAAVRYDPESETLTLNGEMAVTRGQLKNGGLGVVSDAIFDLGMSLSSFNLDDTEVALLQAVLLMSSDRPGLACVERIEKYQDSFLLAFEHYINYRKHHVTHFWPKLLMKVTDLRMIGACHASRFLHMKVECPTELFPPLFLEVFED
Chain of Androgen receptor (Homo sapiens) (P10275 whole entry, looked up): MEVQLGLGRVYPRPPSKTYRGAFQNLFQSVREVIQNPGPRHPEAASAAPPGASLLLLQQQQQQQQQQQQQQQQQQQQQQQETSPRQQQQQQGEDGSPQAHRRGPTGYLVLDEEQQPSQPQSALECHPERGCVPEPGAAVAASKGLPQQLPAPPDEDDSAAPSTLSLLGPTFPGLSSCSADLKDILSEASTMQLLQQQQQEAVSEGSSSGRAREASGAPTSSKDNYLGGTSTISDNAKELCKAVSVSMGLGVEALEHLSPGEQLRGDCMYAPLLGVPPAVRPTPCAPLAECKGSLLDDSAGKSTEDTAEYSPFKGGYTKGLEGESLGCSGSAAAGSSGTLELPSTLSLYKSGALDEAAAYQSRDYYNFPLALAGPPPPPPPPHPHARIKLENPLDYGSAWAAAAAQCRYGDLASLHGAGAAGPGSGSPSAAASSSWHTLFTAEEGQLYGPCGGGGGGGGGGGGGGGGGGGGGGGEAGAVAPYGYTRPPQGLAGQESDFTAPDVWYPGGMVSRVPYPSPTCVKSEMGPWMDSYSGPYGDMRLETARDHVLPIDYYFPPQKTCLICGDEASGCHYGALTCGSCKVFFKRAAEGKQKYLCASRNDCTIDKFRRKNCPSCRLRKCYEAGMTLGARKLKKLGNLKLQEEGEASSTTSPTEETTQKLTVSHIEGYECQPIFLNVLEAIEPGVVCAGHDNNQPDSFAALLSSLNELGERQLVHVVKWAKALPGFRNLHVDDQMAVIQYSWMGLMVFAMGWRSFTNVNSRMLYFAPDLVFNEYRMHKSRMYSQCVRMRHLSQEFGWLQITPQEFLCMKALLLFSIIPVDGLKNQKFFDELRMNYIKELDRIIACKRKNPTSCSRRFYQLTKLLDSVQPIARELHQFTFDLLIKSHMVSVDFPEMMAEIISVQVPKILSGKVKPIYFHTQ
Chain of Peroxisome proliferator-activated receptor gamma (Homo sapiens) (P37231 whole entry, looked up): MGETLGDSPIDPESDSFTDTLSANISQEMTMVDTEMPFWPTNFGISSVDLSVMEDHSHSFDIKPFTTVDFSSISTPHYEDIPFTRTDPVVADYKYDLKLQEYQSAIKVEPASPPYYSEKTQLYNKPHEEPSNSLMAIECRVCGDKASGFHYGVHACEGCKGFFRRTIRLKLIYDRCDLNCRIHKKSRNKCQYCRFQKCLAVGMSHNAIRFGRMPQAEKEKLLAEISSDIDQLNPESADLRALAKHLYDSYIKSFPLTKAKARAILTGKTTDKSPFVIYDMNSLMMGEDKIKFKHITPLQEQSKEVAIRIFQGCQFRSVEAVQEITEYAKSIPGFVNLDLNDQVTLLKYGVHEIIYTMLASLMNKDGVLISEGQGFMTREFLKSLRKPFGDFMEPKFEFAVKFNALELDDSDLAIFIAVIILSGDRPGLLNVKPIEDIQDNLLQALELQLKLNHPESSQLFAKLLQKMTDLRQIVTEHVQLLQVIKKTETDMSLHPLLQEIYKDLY

SMILES: COC(=O)c1c(C(F)F)nc(C(F)(F)F)c(C2=NCCS2)c1CC(C)C
- activation [1]: -1.74% (inactive)
- Potency [2]: inactive
- max response [3]: -95%
- activity change % (negative = inhibition) [4]: -8.88% (inactive)

SMILES: CC1(C)[C@H](C(=O)O[C@H](C#N)c2cccc(Oc3ccccc3)c2)[C@@H]1/C=C(\Cl)C(F)(F)F
- Potency [5]: inactive
- activation [6]: -0.137% (inactive)
- Potency [7]: inactive
- max response [3]: -6.46%
- max response [8]: 9.43%
- activity change % (negative = inhibition) [4]: 3.81% (inactive)
- Potency [9]: 54.5 µM (active)

SMILES: O=[N+]([O-])c1ccc(Nc2ccccc2)cc1
- Potency [5]: inactive
- activation [6]: 0.7% (inactive)
- Potency [7]: inactive
- Potency [9]: 48.6 µM (active)

SMILES: CNC(=O)N(C)c1nc2ccccc2s1
- activation [1]: -11.3% (inactive)
- Potency [5]: inactive
- Potency [7]: inactive
- Potency [10]: inactive
- max response [8]: -6.4%
- activity change % (negative = inhibition) [4]: 9.18% (inactive)
- Potency [9]: 27.3 µM (active)
